Screening data (PubChem BioAssay)
ATXN2 expr inh = reduces ATXN2 reporter expression in HEK-293 cells. HEK-293 ATXN2-luciferase reporter, luminescence, 24 h. Potency, µM (highest dose often 57 µM), for the others: at the highest dose activity change, negative = inhibition, most hits filed as inhibitors. 360,000 compounds, 0.72% hits. AID 1745845; note: % is set by controls: 0 for no effect and ±100 for the full control effect; nearly all actives have a fitted effect of over 55% in size
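qHTS (up to 57 uM final) was run with 24 h compound exposure of reporter cells at 37 °C. Each well was multiplexed: SteadyGlo luminescence measured ATXN2-luciferase expression after a fluorogenic Gly-Phe-AFC viability readout (25 uM final).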
TGFb SMAD3 inh = TGF-b pathway inhibition; HepG2 CAGA-GFP TGF-b/SMAD3 reporter, GFP fluorescence, 18 h; TGF-beta stimulated, 500 pg/mL final; Potency, µM (top dose mostly 46.1 µM), for the others: top-dose activity, negative = inhibition, hits mostly inhibitors; 410,000 compounds, 1.2% hits; note: % is set by controls: 0 for no effect and ±100 for the full control effect; nearly all actives have a fitted effect of over 65% in size
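HEPG2 CAGA-GFP cells (1000/well, DMEM with 1% FBS) were pre-incubated 2 h at 37 degrees C, given compound by pin tool, then stimulated with TGF-beta at 500 pg/mL final for 18 h before per-cell GFP fluorescence imaging.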
VP16 counter = counter-screen for ROR gamma inhibitors: Gal4-VP16 reporter; Drosophila S2 Gal4-VP16 UAS-luciferase, luminescence, 20 h; Potency, µM (titrated, usually from 53.6 µM), for the others: at the highest dose activity, negative = inhibition, usual class: inhibitors; 310,000 compounds, 3.5% hits; AID 2546;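 note: Gal4-VP16 expression switched on by copper sulfate through the metallothionein promoter; % is set by controls: 0 for no effect and ±100 for the full control effect; nearly all actives have a fitted effect of over 50% in size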
HepG2 viability = kills HepG2 cells in TGF-b inhibitor counter-screen | 410,000 compounds, 0.76% hits | Potency, µM (highest dose often 46.1 µM), inactives show at the highest dose activity change, negative = cytotoxicity, most hits filed as cytotoxic | AID 588856 | HepG2 CAGA-GFP viability, ATP luminescence, 18 h
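HepG2 CAGA-GFP cells (1000/well, DMEM with 1% FBS) received compound, then TGF-beta at 500 pg/mL final, and were incubated 18 hours at 37 degrees C. Viability was read by CellTiter-Glo luminescence. Media-only wells were set as complete cell-killing and DMSO as no toxicity.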
RORg inh = ROR gamma (mouse) transcription inhibition; P51450; Drosophila S2 Gal4-RORgamma UAS-luciferase reporter, 20 h; 310,000 compounds, 5.4% hits; Potency, µM (doses to about 53.6 µM), without a hit: top-dose activity change, negative = inhibition, hits mostly inhibitors; note: % is set by controls: 0 for no effect and ±100 for the full control effect; nearly all actives have a fitted effect of over 60% in size
Target sequence (P51450 whole entry, looked up, the tested form may be a part): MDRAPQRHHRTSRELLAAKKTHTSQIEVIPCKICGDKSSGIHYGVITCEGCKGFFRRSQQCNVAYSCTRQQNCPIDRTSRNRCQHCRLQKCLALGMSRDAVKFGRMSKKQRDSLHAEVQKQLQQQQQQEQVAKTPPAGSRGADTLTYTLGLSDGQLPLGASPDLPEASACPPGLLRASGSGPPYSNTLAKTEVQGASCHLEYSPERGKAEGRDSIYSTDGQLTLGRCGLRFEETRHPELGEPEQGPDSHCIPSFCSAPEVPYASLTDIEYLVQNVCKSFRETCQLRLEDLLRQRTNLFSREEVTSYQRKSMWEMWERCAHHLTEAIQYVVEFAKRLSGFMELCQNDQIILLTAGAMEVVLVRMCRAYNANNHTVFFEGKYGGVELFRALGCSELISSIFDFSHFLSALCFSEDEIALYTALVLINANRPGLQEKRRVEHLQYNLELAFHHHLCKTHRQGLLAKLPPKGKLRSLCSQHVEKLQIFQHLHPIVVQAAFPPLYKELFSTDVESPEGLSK
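A Gal4/UAS one-hybrid system in insect cells: metallothionein-promoter Gal4–ROR gamma fusion plus Photinus luciferase reporter. Copper sulfate 700 uM final, 20 hr ambient incubation, luminescent detection after 10 min with reagent.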
ATXN viability = reduces viability in counter-screen for ATXN expression inhibitors; 400,000 compounds, 0.49% hits; Potency, µM (doses to about 56.7 µM), hits mostly cytotoxic; AID 651635; S2 cells (HEK-293 line with an ATXN2-luciferase reporter) viability, CellTiter-Fluor protease fluorescence, 24 h; note: nearly all actives have a fitted effect of over 40% in size
* marks the source's active call; other numbers are inactive results; i = inactive; u = inconclusive; x = no result given; [ ] = another dose, or the depositor's remark. Shown are actives, neighbours in structure and some others; about 6.3% of the full set was active somewhere. Calls come from the whole dose curve; as a rule, active = well fitted curve in the direction sought with a large enough effect; inconclusive = small, poorly fitted or top-dose-only effect, or another doubt; inactive = no such curve, though single readings can be large; an effect the other way counts as inactive or inconclusive. Potency is the fitted concentration of half-maximal effect.

SMILES	ATXN2 expr inh	TGFb SMAD3 inh	VP16 counter	HepG2 viability	RORg inh	ATXN viability
CSCCC(NS(=O)(=O)c1ccc(Cl)cc1)C(=O)OCC(=O)c1c(C)[nH]c2ccccc12 (stereo not drawn)	-5.2%	u	15.8µM*	-82.4%	u	i
NC(=O)CSc1nnc(Cn2cnc3ccccc32)o1	-14.9%	16.7%	-19.7%[10 µM]	-0.4%	28.4%	i
O=C(O)c1ccccc1-c1ccccc1C(=O)Nc1nc2ccccc2s1	8.0%	-5.0%	-16.9%	9.4%	u	i
CCC(=O)NC(=S)Nc1ccccc1C(=O)OC	6.1%	0.0%	u	2.7%	12.6µM*	u
CC[N+](C)(C)c1ccc(/C=C/c2ccncc2)cc1	x	34.7%	x	-15.9%	x	x
O=C(N[C@@H](Cc1ccccc1)C(=O)OCc1ccccc1)c1nc[nH]c1C(=O)N1CCc2ccccc2C1	-19.0%	u	u	-70.2%	12.6µM*	i
COc1ccc(/C=N/OCC(=O)NC(c2ccccc2)c2ccccc2)cc1OC	-21.2%	u	1.58µM*	-21.1%	u	i
Cc1ccccc1NC(=O)Cc1nc(COC(=O)Cc2cccc(C(F)(F)F)c2)cs1	x	-3.9%	x	-7.9%	x	i
COc1ccc(OCC(=O)Nc2nc(-c3ccc(Br)cc3)ns2)cc1	x	-2.4%	x	-42.9%	x	x
c1ccc(-n2ncc3c(NCc4cccnc4)ncnc32)cc1	7.7%	u	1.41µM*	0.3%	x	i
COc1cc2c(cc1OC)/C(=C/c1ccc(N(C)C)cc1)C=C2	x	-9.1%	x	-23.0%	x	x
CC[C@H](NC(=O)[C@H](C)NC)C(=O)N1C[C@@H](O)C[C@H]1Cc1c(-c2[nH]c3cc(F)ccc3c2C[C@H]2C[C@H](O)CN2C(=O)[C@H](CC)NC(=O)[C@H](C)NC)[nH]c2cc(F)ccc12	-6.0%	x	x	x	x	x
S=C(NC1CCCCC1)N1CCOCCOCCN(C(=S)NC2CCCCC2)CCOCC1	-7.0%	-5.6%	u	-5.3%	11.2µM*	i
c1ncc2snnc2n1	x	-0.2%	x	-4.6%	x	x
Cc1c(CCNC(=O)c2c(F)cccc2F)sc2nc(-c3ccc(F)cc3)nn12	x	x	x	0.4%	x	x
C/C(Cl)=C/CCl	x	x	-4.2%	x	7.8%	x
CNC(=O)c1[nH]cnc1C(=O)N[C@@H](Cc1ccccc1)C(=O)OCc1ccccc1	23.9%	1.8%	u	-39.9%	17.8µM*	i
CC(=O)c1ccc(NC(=O)C2CCC(CNS(=O)(=O)c3ccc4c(c3)CCCC(=O)N4)CC2)cc1 (stereo not drawn)	7.2%	1.1%	x	-20.5%	x	i
Cc1nc2ccccc2c(=O)n1/N=C/c1c(O)ccc2oc3c(c12)CCCC3	u	9.0%	u	-6.6%	u	i
S=C(NCCc1ccccc1)NCC(c1ccco1)N1CCCCC1 (stereo not drawn)	-0.6%	-26.2%	u	-21.3%	10µM*	i
c1ccc(-c2noc(-c3ccc4ccccc4c3)n2)cc1	-35.4%	2.7%	25.1µM*	-3.3%	3.55µM*	i
O=C(NC(=S)NCCO)c1cn(-c2ccccc2)nc1-c1ccccc1	-9.2%	19.4%	u	0.9%	10µM*	i
Clc1ccc(/C=N/NC(=Nc2ccccc2)c2ccccn2)c(Cl)c1	14.2%	-23.5%	u	0.1%	12.6µM*	i
CCOC(=O)c1c[nH]c(=S)n(-c2ccccc2)c1=O	6.2%	u	x	3.2%	x	i
CCN(CC)c1ccc(-n2nc3cc(C)c(NC(=O)c4ccccc4F)cc3n2)cc1	11.4%	4.4%	x	-46.0%	x	x
SMILES	ATXN2 expr inh	TGFb SMAD3 inh	VP16 counter	HepG2 viability	RORg inh	ATXN viability
Cc1ccc2nc(-c3ccc(NC(=O)COc4ccccc4)cc3)sc2c1	x	-14.7%	x	-9.6%	x	x
c1ccc(-c2noc(-c3ccc4c(c3)OCO4)n2)cc1	-38.9%	-6.9%	-19.7%	-9.7%	-30.4%	i
CCc1ccc2nc(N3CCC(C(=O)O)CC3)sc2c1	14.1µM*	0.6%	x	4.8%	x	i
CCC(=O)N1CCc2cc(Br)cc(S(=O)(=O)CCC(=O)NCc3ccc(F)cc3)c21	-7.7%	u	x	-24.5%	x	u
CNS(=O)(=O)c1cccc(C(=O)OCC(=O)Nc2ccc(N3CCCCC3)cc2)c1	-1.1%	-1.4%	-0.3%	-5.4%	u	i
CCCCc1ccc(NC(=O)COc2ccc(C(=O)Nc3ccccc3OCC)cc2)cc1	-6.5%	33.5%	10µM*	0.4%	u	i
COc1ccc(NC(=O)c2ccc3oc(=O)c(S(=O)(=O)c4ccc(C)cc4)cc3c2)cc1OC	2.3%	-24.7%	x	-45.5%	x	i
S=C(NCCNCc1ccccc1)NC1CCCCC1	x	x	u	x	3.98µM*	x
C=CCNc1nnc(SC2CC(=O)N(c3ccc(OCCC)cc3)C2=O)s1 (stereo not drawn)	7.7%	u	17.8µM*	-67.4%	u	i
COc1ccc(CNC(=O)c2cc3oc4ccccc4c3n2C)cc1OC	-13.4%	u	x	-4.5%	x	i
CC(C)(C)c1ccc(/C=N/Nc2ccc(C(=O)O)cc2)cc1	u	-26.8%	17.8µM*	21.3%	0.02µM*	i
Cc1ccccc1C(=O)N1CCN(c2ccc(NC(=O)c3ccc4c(c3)OCCO4)cc2)CC1	28.2µM*	-6.7%	-3.0%	-11.5%	u	u
Clc1ccc(C=NNc2ccccn2)c(Cl)c1	12.7%	-1.2%	x	8.1%	x	u
OC[C@@H]1CN(Cc2ccc(-c3ccccc3)cc2)C[C@H](n2cnc3c(NC4CCC4)ncnc32)O1	u	u	x	-19.5%	x	17.8µM*
S=C(NCCc1ccccc1)NCc1cccs1	38.7%	-0.5%	-83.6%	2.8%	11.2µM*	i
